Furin inh: inhibitors of human furin | P09958 | purified furin, fluorogenic substrate cleavage | inhibition, % at 20 µM or 30 µM | 220,000 tested, 0.061% active | AID 463115; in the data active = inhibition above about 25%
Target sequence (P09958 108-714 limits assumed): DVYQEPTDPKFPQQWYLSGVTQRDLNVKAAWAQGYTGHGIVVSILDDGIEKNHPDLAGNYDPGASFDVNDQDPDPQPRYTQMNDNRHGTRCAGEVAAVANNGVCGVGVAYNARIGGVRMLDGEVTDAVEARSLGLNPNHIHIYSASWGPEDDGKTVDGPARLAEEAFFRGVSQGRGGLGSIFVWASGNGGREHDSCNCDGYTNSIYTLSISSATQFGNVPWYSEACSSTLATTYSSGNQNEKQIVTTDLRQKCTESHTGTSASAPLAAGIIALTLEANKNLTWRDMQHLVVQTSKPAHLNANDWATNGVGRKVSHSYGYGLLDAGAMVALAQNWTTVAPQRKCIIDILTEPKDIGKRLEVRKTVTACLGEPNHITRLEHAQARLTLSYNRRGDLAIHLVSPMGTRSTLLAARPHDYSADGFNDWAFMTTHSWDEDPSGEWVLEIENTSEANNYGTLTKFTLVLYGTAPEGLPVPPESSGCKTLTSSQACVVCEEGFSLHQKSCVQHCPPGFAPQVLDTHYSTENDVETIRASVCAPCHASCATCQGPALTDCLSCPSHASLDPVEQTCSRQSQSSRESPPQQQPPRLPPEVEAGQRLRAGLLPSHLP
EP2 mod: modulators of human EP2 prostaglandin E2 receptor; AID 940; 260,000 tested, 0.83% active; EP2-expressing cells, cAMP HTRF FRET, PGE2 co-stimulation; induction, % at 25 µM;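 active = compounds whose cAMP rise, as percent of the full-agonist control response, exceeds 60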;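 note: rat C6 glioma line stably carrying human EP2 under a CMV promoter; the protocol text gives 20 µM as final concentration; 100% = response of wells given 1 µM PGE2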
HSV augment: HSV replication enhancement; HSV replication augmentation in cells, fold increase; AID 1956; 220,000 tested, 0.005% active; maximum fold increase; in the data active = maximum fold increase above about 1.5; tested in PC3 cells
Wee1 degr inh: inhibitors of human Wee1 degradation | 220,000 tested, 1.2% active | reporter increase, % at 5 µM | HeLa Luc-Wee1K328M stability, luciferase luminescence; 100% = proteasome inhibitor MG132 effect | AID 1321 | P30291;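 active = activation above the mean of all tested compounds plus 3 SD, set per screening run, cut at about 8.8% in these data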;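 note: cells exposed to compound for 20 h before luminescence read; 0% = DMSO alone and 100% = MG132 at 30 µM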
PGE2 EP2 inh: inhibitors of human EP2 prostaglandin E2 receptor; P43116; C6 glioma cells expressing human EP2, cAMP TR-FRET; cells stimulated with saturating PGE2; inhibition, % at 25 µM; 260,000 tested, 0.52% active; AID 1422;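 active = percent inhibition above 40 after rounding to a whole number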;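 note: rat C6 glioma host cells with rolipram phosphodiesterase inhibitor present; the protocol text gives 20 µM as final concentration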
NCF1 inh: p47phox (human) inhibition. 220,000 tested, 0.53% active. inhibition, % at 24.7 µM. P14598. p47phox/p22phox peptide binding, fluorescence polarization, 2 h. AID 1274;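 active = inhibition above about 30%, limit read from the data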;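 note: 0% = p47phox with labelled peptide and 100% = labelled peptide alone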
EP2 confirm: EP2 receptor cAMP induction, counter-screens negative. shares compounds with EP2 mod. C6 glioma EP2 cells, cAMP HTRF induction; plus low (about EC15) PGE2 agonist. calls only at 20 µM (by protocol). 1,300 tested, 47% active. AID 1080;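 active = cAMP induction above 50% in the main assay while under 30% in all four parallel counter assays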;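 note: rat C6 glioma cells stably expressing human EP2 receptor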
The depositor's hits bear a star; i = inactive; ? = inconclusive; nt = not tested or not shown; + = active, no number. Hits are enriched below; roughly 2.8% of the tested compounds scored in any of these assays.

SMILES	Furin inh	EP2 mod	HSV augment	Wee1 degr inh	PGE2 EP2 inh	NCF1 inh	EP2 confirm
O=C(O)CCSCC(=O)Nc1c(C(=O)C2CC2)oc2ccccc12	-6	15	i	0	20	6	nt
O=C(Nc1ccccc1Br)c1ccccc1-c1ccccc1	-23	70*	i	0	9	-3	+
Cc1ccc(N=Nc2c(N)[nH]n3c(=O)c4c(nc23)CCCC4)cc1	-14	81*	nt	-1	nt	-23	+
COC(=O)/C(N=Nc1cccc(C(F)(F)F)c1)=C(\C)O	11	30	i	6	0	-15	nt
Nc1n[nH]c(CCc2ccccc2)n1	nt	-32	nt	nt	8	nt	nt
O=c1cc(N2CCCCC2)c(-c2ccccc2)nn1Cc1c(Cl)cccc1Cl	3	80*	nt	0	2	-17	+
Cc1ccccc1NC1=C(C(=O)c2ccccc2)N(C)S(=O)(=O)c2ccccc21	-1	78*	?	-3	12	-13	+
O=c1c(C=NCc2ccccc2)c(NCc2ccccc2)nc2ccccn12	-15	80*	i	-3	5	16	+
OC1(c2ccc(Cl)cc2)CN(c2ccccc2)C2=[N+]1CCS2 (centres undefined)	-18	68*	i	-3	4	1	+
Fc1cccc(CN(CCCn2ccnc2)Cc2cnn(C3CCCCC3)c2)c1	nt	-73	nt	nt	11	nt	nt
O=C(Nc1nc2ccc(S(=O)(=O)N3CCCC3)cc2s1)c1cccs1	-11	-5	i	1	25	-7	nt
Cc1ccc(OCc2n[nH]c(=S)n2Cc2ccccc2)cc1	-18	62*	i	-3	14	-2	i
COc1ccc(-n2c(-c3cccnc3)n[nH]c2=S)cc1	nt	-19	nt	nt	11	nt	nt
CCCCN1C(=O)/C(=C2\SC(N3CCCCC3)=NC2=O)c2ccccc21	-21	65*	i	2	7	-11	+
CCCSc1nc(N2CCOCC2)c2c(c1C#N)CCCC2	-2	66*	i	-2	15	-12	+
CCCCCc1c(C)nc(Nc2ccc(F)cc2)[nH]c1=O	-22	7	i	-1	-2	-10	nt
CCn1ncc(S(=O)(=O)N2CCC(C(N)=O)(N3CCCCC3)CC2)c1C	nt	-58	nt	nt	5	nt	nt
CSC1=C(C#N)C(c2ccccc2)CC(=O)N1 (centres undefined)	nt	5	nt	nt	8	nt	nt
O=C1NC2=C(C(=O)N(CCCO)C2)C(c2cccc(F)c2)N1 (centres undefined)	nt	-7	nt	nt	4	nt	nt
CCC1CCc2c(sc3ncnc(N4CCOCC4)c23)C1 (centres undefined)	-30	58	i	2	14	2	+
Cn1c(=O)[nH]c(=O)c2c1nc(CN1CCN(c3cccc(Cl)c3)CC1)n2Cc1ccccc1Cl	-18	69*	i	2	6	-37	i
Cc1nc(NC(=O)c2ccc(F)cc2)sc1C(=O)Nc1ccc2c(c1)CCC2	-23	17	i	0	10	-13	nt
Cn1nc(C(F)(F)F)c(/C=N/OC(=O)c2ccccc2)c1Sc1ccc(Cl)cc1	-3	70*	i	5	14	0	i
CCSc1nc2c(c(=O)n(C)c(=O)n2C)n1CC	nt	16	nt	nt	2	nt	nt
COc1cc2oc(=O)cc(C)c2c(OC)c1OC	-7	-1	i	1	5	2	nt
SMILES	Furin inh	EP2 mod	HSV augment	Wee1 degr inh	PGE2 EP2 inh	NCF1 inh	EP2 confirm
C[C@H](Cn1nnc2ccccc21)NC(=O)c1cnn2cccnc12	nt	-26	nt	nt	11	nt	nt
O=C(NCCCN1CCOCC1)C1CC(=O)N(CCc2ccccc2)C1 (centres undefined)	-8	-5	i	4	9	0	nt
COC(=O)c1sccc1NC(=O)c1cccc(OC)c1	-20	67*	i	1	14	-13	i
COc1ccc(-c2ccnc(SCC(=O)Nc3c(C)n[nH]c3C)n2)cc1	nt	2	nt	nt	3	nt	nt
CCOc1ccccc1NC(=O)c1c(Br)cnn1C	-4	69*	i	-2	3	38*	i
NC(=O)N[C@H](CC(=O)O)C(=O)O	nt	-24	nt	nt	12	nt	nt
COc1ccccc1N1CC(C(=O)OCC(=O)c2ccc(F)cc2)CC1=O (centres undefined)	-4	-6	i	2	4	-1	nt
Cn1c(=O)c(/C=C/c2ccccc2F)nc2ccccc21	nt	27	nt	nt	23	nt	nt
O=C(O)CSc1cc(-c2ccccc2)nc2ccccc12	nt	67*	nt	nt	12	nt	i
CC1CCN(c2nc3c(c(=O)[nH]c(=O)n3C)n2CC(C)CSc2nnnn2-c2ccccc2)CC1 (centres undefined)	-10	68*	i	1	10	-4	i
CCOc1ccc(Cc2noc3c2C(=O)CC(C)(C)C3)cc1OCC	-33	18	i	1	3	nt	nt
CC(C)n1c2ccccc2c2nc3ccccc3nc21	-16	58	i	5	15	-13	+
COc1ccc(C2CC(C(F)(F)F)n3nc(C(N)=O)c(Cl)c3N2)cc1OC (centres undefined)	-28	75*	i	0	4	-5	i
OC1(c2ccc(Br)cc2)CN(c2ccccc2)C2=[N+]1CCS2 (centres undefined)	-25	75*	i	-1	14	-7	+
CCCCn1c(CN2CCN(c3cccc(Cl)c3)CC2)nc2c1c(=O)[nH]c(=O)n2C	-12	42	nt	7	17	-12	nt
CCCC(=O)O[C@H]1C[C@@H](C)N(C(=O)c2ccccc2)c2ccc(C)cc21	-2	76*	i	-1	6	-7	i
O=C(Nc1ccc(OC(F)(F)F)cc1)Nc1cccnc1	-12	-15	i	4	11	-5	nt
Cc1ccc(-c2cnc(SCC(=O)Nc3ccc(N(C)C)cc3)[nH]2)cc1	nt	-186	nt	nt	10	nt	nt
CN(c1ccccc1)c1nc(N2CCCC2)nc(-n2ccnc2)n1	-15	82*	i	0	13	6	+
COc1cc(/C=N/N=C/c2cc(OC)c(O)c(OC)c2)cc(OC)c1O	-17	-5	i	0	5	-162	nt
CN(c1ccccc1)C1CCCCC1NS(=O)(=O)c1ccc(Cl)cc1 (centres undefined)	-16	66*	i	1	6	-24	+
CCOC(=O)c1c(-c2ccc(C)o2)csc1NC(=O)CSc1nnc(C)s1	-7	25	i	9	4	-32	nt
CC1OC(OC2C(OC3C(O[C@H]4CC[C@]5(C)C6C=C[C@]78OC[C@@]9(CC[C@@H](C)[C@H](C)C97)[C@H](O)C[C@@]8(C)[C@]6(C)CC[C@H]5C4(C)C)OC(C)C(O)C3O)OC(CO)C(O)C2O)C(O)C(O)C1O (some centres undefined)	-25	-14	nt	nt	nt	7	nt
CCCC(=O)C1=C(O)C(C(=O)OC)C(C)(C)CC1=Nc1cccc2ccccc12 (centres undefined)	-11	78*	i	7	12	-1	+
Cc1ccc(C(C)C)c(OCc2ccc(-c3nnco3)cc2)c1	-31	66*	i	2	16	-13	i

Compound activity deposited in PubChem BioAssay by several laboratories.
